Among the data in PubChem BioAssay (NCATS) are Potency values, retold here.

Experiment [1] can be described thus: Quantitative High-Throughput drug screen in 47 multiple myeloma cell lines against the NCATS MIPE library collection: U266_ATCC cell viability assay (AID 1919864). Further: nearly all actives have a fitted effect of over 35% in size. In outline:
(§1)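 500 cells/well per myeloma line exposed to pinned MIPE 4.0 compounds for 48 h at 37 °C, 5% CO2. Viability read as ATP by CellTiter-Glo luminescence, normalised to DMSO-only (100%) and media-only (0%) wells.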

A short description of experiment [2]: Quantitative High-Throughput drug screen in 47 multiple myeloma cell lines against the NCATS MIPE library collection: XG6_PLB cell viability assay (AID 1919865). Further: nearly all actives have a fitted effect of over 40% in size. In outline:
as §1

A short description of experiment [3]: Quantitative High-Throughput drug screen in 47 multiple myeloma cell lines against the NCATS MIPE library collection: XG1_PLB cell viability assay (AID 1919866). Further: nearly all actives have a fitted effect of over 35% in size. In outline:
as §1

Experiment [4] can be described thus: Quantitative High-Throughput drug screen in 47 multiple myeloma cell lines against the NCATS MIPE library collection: VP6_DJ cell viability assay (AID 1919867). Further: nearly all actives have a fitted effect of over 40% in size. The essentials:
as §1

A short description of experiment [5]: Quantitative High-Throughput drug screen in 47 multiple myeloma cell lines against the NCATS MIPE library collection: PE2_PLB cell viability assay (AID 1919869). Further: nearly all actives have a fitted effect of over 35% in size. In outline: as §1
Experiment [6] is described as follows: Quantitative High-Throughput drug screen in 47 multiple myeloma cell lines against the NCATS MIPE library collection: PCM6_Riken cell viability assay (AID 1919870). Further: nearly all actives have a fitted effect of over 30% in size. In outline: as §1
Experiment [7] is described as follows: Quantitative High-Throughput drug screen in 47 multiple myeloma cell lines against the NCATS MIPE library collection: RPMI8226_ATCC cell viability assay (AID 1919871). Further: nearly all actives have a fitted effect of over 30% in size. In outline:
as §1

Experiment [8] can be described thus: Quantitative High-Throughput drug screen in 47 multiple myeloma cell lines against the NCATS MIPE library collection: OPM2_DSMZ cell viability assay (AID 1919872). Further: nearly all actives have a fitted effect of over 30% in size. The essentials:
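Approved and investigational drugs from MIPE 4.0 were added by pin tool to 500 cells per well. After 48 hours at 37C, ATP-based CellTiter-Glo luminescence indicated remaining viability.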

Experiment [9] is described as follows: Quantitative High-Throughput drug screen in 47 multiple myeloma cell lines against the NCATS MIPE library collection: UTMC2_PLB cell viability assay (AID 1919868). Further: nearly all actives have a fitted effect of over 55% in size. Conditions: CellTiter-Glo ATP luminescence, 48 h; viability (% of DMSO control): at 45.8 µM (top of the series). The essentials:
as §1

The nature of experiment [10]: Quantitative High-Throughput drug screen in 47 multiple myeloma cell lines against the NCATS MIPE library collection: KMS11_JCRBsus cell viability assay (AID 1919873). Further: nearly all actives have a fitted effect of over 50% in size. The essentials:
as §1

Molecules are shown by their SMILES. Inconclusive results are not listed. Calls of active or inactive are those of the source. The call rests on the fitted dose curve; in most records, active means well fitted cell-killing curve with a large enough effect; inconclusive means small, poorly fitted or top-dose-only effect, or effect the other way; inactive means no such curve, though single readings can be large or run the other way.
Potency means the concentration at half of the fitted maximal effect.

Turning to `C[C@@]12C[C@@]3(O)O[C@@H](O1)[C@]1(COC(=O)c4ccccc4)[C@@H]3C[C@@]12O[C@@H]1O[C@H](CO)[C@@H](O)[C@H](O)[C@@H]1O`, the Potency result in [1], in [2], in [3], in [5], in experiment [6] and in [7] was “inactive” in each case. Moreover, the Potency result in experiment [8] was “inactive”. Further, the Potency in experiment [4] is 2640 nM (active).

For the molecule `O=C(O)c1ccc(Nc2ncc3c(n2)-c2ccc(Cl)cc2C(c2c(F)cccc2F)=NC3)cc1`, the Potency is 20900 nM (active) in experiment [1]; 662 nM (active) in experiment [2]; 418 nM (active) in [3]; 5900 nM (active) in experiment [4]; 1660 nM (active) in experiment [9]; 16600 nM (active) in [6]. In addition, the figures for the Potency in [7] and in experiment [10] were 14800 nM (active) and 132 nM (active), respectively.

On to `COc1cc2c(cc1O)CCC1C2CC[C@@]2(C)C1CC[C@@H]2O` (stereo not given in full), for which the Potency in experiment [1] is 13200 nM (active); in [2], 469 nM (active); in experiment [3], 662 nM (active); in [4], 2640 nM (active); in experiment [9], 935 nM (active); in experiment [5], 3720 nM (active). In addition, the Potency in experiment [8] was 3720 nM (active); in [10] it was 743 nM (active).

Regarding `CCCNS(=O)(=O)Nc1ncnc(OCCOc2ncc(Br)cn2)c1-c1ccc(Br)cc1`, the Potency result in [1], in [2], in experiment [3], in experiment [4], in experiment [9] and in [6] was “inactive” throughout. The Potency result in experiment [8] and in [10] was “inactive” each time.

With `C=CC(=O)Nc1ccc2ncnc(Nc3ccc(OCc4cccc(F)c4)c(Cl)c3)c2c1`, the Potency in [1] was 14800 nM (active); in experiment [2], 14.8 nM (active); in [3], 66.2 nM (active); in experiment [4], 264 nM (active); in experiment [5], 590 nM (active); in experiment [6], 1660 nM (active). The Potency was 9350 nM (active) in [7], 1050 nM (active) in experiment [8] and 187 nM (active) in experiment [10].

Take `CC(=O)NCC(=O)N1[C@H]2CC[C@H]1c1cc(Nc3ncc(C(F)(F)F)c(NC4CCC4)n3)ccc12`: the Potency in [1] was 5900 nM (active); in [2], 1180 nM (active); in experiment [3], 332 nM (active); in [4], 833 nM (active); in experiment [5], 1660 nM (active); in experiment [6] it was 1870 nM (active). The values for the Potency in experiment [7], in experiment [8] and in experiment [10] were 5900 nM (active), 1480 nM (active) and 66.2 nM (active), respectively.

On to `C=CC[C@@H]1C=C(C)C[C@H](C)C[C@H](OC)[C@H]2O[C@@](O)(C(=O)C(=O)N3CCCC[C@H]3C(=O)O[C@H](C(C)=C[C@@H]3CC[C@H](O)[C@H](OC)C3)[C@@H](C)[C@@H](O)CC1=O)[C@@H](C)C[C@@H]2OC`, for which the Potency in experiment [1] was 1320 nM (active); in [2], 1480 nM (active); in experiment [3], 2350 nM (active); in [4], 833 nM (active); in experiment [9], 2960 nM (active); in experiment [5], 2640 nM (active). Besides, the Potency in experiment [6] was 935 nM (active); in experiment [7] it was 2090 nM (active); in experiment [10] it was 833 nM (active).

Consider `CNC(=O)c1ccc(Nc2cc(Nc3ccccc3S(=O)(=O)C(C)C)c3cc[nH]c3n2)nc1`, for which the Potency in experiment [1] was 1480 nM (active); in experiment [2], 662 nM (active); in experiment [3], 296 nM (active); in [4], 526 nM (active); in [5] it was 1180 nM (active); in [6] it was 1180 nM (active). Besides, the Potency is 18700 nM (active) in experiment [7], 7430 nM (active) in experiment [8] and 2640 nM (active) in experiment [10].

For the molecule `COc1ccc2c(c1OC)C(=O)OC2[C@H]1c2c(cc3c(c2OC)OCO3)CCN1C` (stereo not given in full), the Potency in experiment [1] was 1660 nM (active); in experiment [2], 46.9 nM (active); in [3], 41.8 nM (active); in experiment [4], 74.3 nM (active); in [9], 132 nM (active); in experiment [5] it was 372 nM (active). For the same molecule, the Potency in experiment [6] was 469 nM (active); in experiment [7], 3720 nM (active); in experiment [10], 26.4 nM (active).

For the molecule `CN1C(C(=O)Nc2ccccn2)=C(O)c2sc(Cl)cc2S1(=O)=O`, the Potency is 4180 nM (active) in experiment [1]; 2090 nM (active) in experiment [2]; 1660 nM (active) in [3]; 3320 nM (active) in experiment [4]; 4690 nM (active) in experiment [9]; 3720 nM (active) in experiment [5]. Further, in [6], the Potency was 2640 nM (active). In addition, the Potency result in experiment [8] is “inactive”.

Consider `Cc1cnc(Nc2ccc(N3CCN(C)CC3)cc2)nc1Nc1cccc(S(=O)(=O)NC(C)(C)C)c1`, for which the Potency in experiment [1] is 11800 nM (active); in [2], 662 nM (active); in experiment [3], 469 nM (active); in experiment [4] it was 469 nM (active); in [5], 1320 nM (active); in [6], 3720 nM (active). Moreover, the values for the Potency in experiment [7], in experiment [8] and in experiment [10] were 4180 nM (active), 6620 nM (active) and 1320 nM (active), respectively.

As for `c1coc(CNc2ncnc3nc[nH]c23)c1`, the Potency result in experiment [1], in experiment [2], in [3], in experiment [8] and in experiment [10] was “inactive” throughout. Besides, the Potency in [4] is 18700 nM (active).

Turning to `C=C1CCC2[C@](C)(CO)C(O)CC[C@]2(C)C1CC=C1C(=O)OCC1O` (stereo not given in full), the Potency entry in experiment [1], in experiment [2], in experiment [3], in experiment [4], in experiment [5] and in [6] was “inactive” throughout. Moreover, the Potency result in [10] is “inactive”. For the same molecule, the Potency in experiment [7] was 17.1 nM (active).

Take `C#CCC(Cc1cnc2nc(N)nc(N)c2n1)c1ccc(C(=O)N[C@@H](CCC(=O)O)C(=O)O)cc1` (stereo not given in full): the Potency in experiment [1] is 372 nM (active); in [2] it was 41.8 nM (active); in experiment [3], 59 nM (active); in experiment [4], 118 nM (active); in experiment [5] it was 418 nM (active); in [8], 33.2 nM (active). Also, the Potency in experiment [10] is 93.5 nM (active). Moreover, in experiment [7], the Potency result was “inactive”.

For `CCCNC(=O)[C@H]1O[C@H]1C(=O)N[C@H](C(=O)N1CCC[C@@H]1C(=O)OC)C(C)CC` (stereo not given in full), the Potency was 10500 nM (active) in experiment [1]; 8330 nM (active) in experiment [2]; 14800 nM (active) in experiment [3]; 16600 nM (active) in experiment [4]; 4180 nM (active) in experiment [5]; 16600 nM (active) in experiment [6]. Further, the Potency in experiment [7] is 20900 nM (active); in experiment [8], 11800 nM (active); in experiment [10], 23500 nM (active).
